Bioassay records as filed in PubChem BioAssay.
Compounds with a hit are over-represented: about 19% of the library has one in this group of screens.
DT40 TDP1 CPT – growth inhibition of DT40 Tdp1-/-;hTDP1 cells with camptothecin (screen for TDP1 inhibitors) | chicken DT40 Tdp1-/-;hTDP1 cells + 20 nM CPT, ATP luminescence, 48 h | Potency, µM (top dose mostly 46.2 µM), for the others: top-dose activity change, negative = growth inhibition, usual class: inhibitors | 12% of 420,000 active | AID 686979; note: potency is the fitted concentration of half-maximal effect; nearly all actives have a fitted effect of over 55% in size
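Chicken DT40 Tdp1-/- cells stably complemented with human TDP1 were seeded at 400 cells/well in medium containing 20 nM camptothecin, exposed to pin-transferred compounds, and grown at 37 °C for at least 48 hr. Viability was read as ATP luminescence.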
TDP1 cell noCPT – qHTS for Inhibitors of human tyrosyl-DNA phosphodiesterase 1 (TDP1): qHTS in cells in absence of CPT; DT40 Tdp1-/- hTDP1 cells, no CPT, ATP luminescence, 48 h; 15% of 420,000 active; AID 686978, 2013; Potency, µM (highest dose often 46.2 µM), for the others: at the highest dose activity change, negative = growth inhibition, actives largely listed as inhibitors; note: potency is the fitted concentration of half-maximal effect; nearly all actives have a fitted effect of over 55% in size
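DT40 Tdp1-/-;hTDP1 cells, no CPT (DMSO vehicle only), 400 cells/well; compounds pin-transferred; ≥48 hr, 37 °C; CellTiter-Glo 30 min RT dark, luminescence read.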
HT1080-NT tox – kills 2HG-producing HT-1080-NT fibrosarcoma cells; 1.6% of 360,000 active; AID 686970; HT-1080-NT fibrosarcoma viability, CellTiter-Glo ATP luminescence, 48 h; Potency, µM (top dose mostly 46.1 µM), for the others: top-dose activity, negative = less viability, actives largely listed as cytotoxic;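 note: NT is the 2HG producing partner of a matched IDH1 knockdown line; potency is the fitted concentration of half-maximal effect; 0% = DMSO-treated cells and -100% = media-only wells without cells; nearly all actives have a fitted effect of over 55% in size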
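Compounds were tested in concentration-response format on HT-1080-NT cells for 48 hours at 37 degrees C. Cell viability came from CellTiter-Glo luminescence; curves were classified by r2, response magnitude and activity.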
HT1080 IDH1KD tx – HT-1080 IDH1 knockdown cell toxicity (counter line); HT-1080 IDH1 knockdown viability, ATP luminescence, 48 h; Potency, µM (titrated, usually from 46.1 µM), without a hit: at the top dose activity, negative = toxicity, actives largely listed as cytotoxic; 2% of 360,000 active;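 note: potency is the fitted concentration of half-maximal effect; 0% = DMSO wells and -100% = cell-free medium wells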
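% activity derives from luminescence (CellTiter-Glo), normalised to DMSO and no-cell wells. HT-1080-IDH1KD cells, 750/well, had 48 h compound exposure at 37 °C.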
IL1B secr inh – inhibitors of inflammasome signaling (IL-1 beta secretion); THP-1 LPS/ATP IL-1B secretion, AlphaLISA, 16 h; hits give low values; activity change, % at 57.5 µM; 4.7% of 360,000 active; AID 743279; in the data active = activity change below about -50%; inconclusive = mostly about -30% to -49%
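THP-1 cells pretreated 1 hr with compounds (up to 57.5 uM final), then stimulated with LPS (250 ng/mL final) plus ATP (1.25 mM final); secreted IL-1B measured by AlphaLISA after 16 hr, decreased signal indicating inhibition.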
Numbers without * were called inactive. Unless noted, calls come from the whole dose curve; as a rule, active = well fitted curve in the direction sought with a large enough effect; inconclusive = small, poorly fitted or top-dose-only effect, or another doubt; inactive = no such curve, though single readings can be large; an effect the other way counts as inactive or inconclusive. Unless noted, % is set by controls: 0 for no effect and ±100 for the full control effect.

`Cc1cc(NC(=O)CSc2nc3c(C)c(C)ccc3cc2C)no1` gave DT40 TDP1 CPT 4.0%, TDP1 cell noCPT 6.7%, HT1080-NT tox 7.1%, HT1080 IDH1KD tx 8.9% and IL1B secr inh 9.0.
COc1ccccc1-c1cc(C(=O)Nc2cccnc2Cl)no1 was read as DT40 TDP1 CPT 7.8%, TDP1 cell noCPT -15.5%, HT1080-NT tox inconclusive, HT1080 IDH1KD tx 24.5% and IL1B secr inh -17.1.
`C=CCN(c1ccccc1)S(=O)(=O)c1ccc2c(c1)N(C(C)=O)CCO2` gave DT40 TDP1 CPT -24.9%, TDP1 cell noCPT 3.6%, HT1080-NT tox 17.1%, HT1080 IDH1KD tx 2.4% and IL1B secr inh 82.9.
NC(=O)c1cccc(-c2ccnc3c2CC(C(=O)Nc2cccc(Oc4ccccc4)c2)O3)c1 (stereo unspecified) was read as DT40 TDP1 CPT inconclusive, TDP1 cell noCPT inconclusive, HT1080-NT tox inconclusive, HT1080 IDH1KD tx 23.1µM* and IL1B secr inh -10.9.
NS(=O)(=O)c1ccc(CNC(=O)Cn2nc(C(F)F)cc2C(F)F)cc1 was read as DT40 TDP1 CPT 0.3%, TDP1 cell noCPT 8.1%, HT1080-NT tox 1.8%, HT1080 IDH1KD tx 6.6% and IL1B secr inh -2.3.
`Cc1ccc(S(=O)(=O)NCc2ccc(N3CCN(C(=O)OC(C)(C)C)CC3)cc2)cc1` gave DT40 TDP1 CPT 13µM*, TDP1 cell noCPT 16.4µM*, HT1080-NT tox 4.5%, HT1080 IDH1KD tx -1.3% and IL1B secr inh 20.6.
CC(OC(=O)c1cccc([N+](=O)[O-])c1)C(=O)N1CCc2ccccc21 (stereo unspecified) was read as DT40 TDP1 CPT inconclusive, TDP1 cell noCPT inconclusive, HT1080-NT tox -0.8%, HT1080 IDH1KD tx -1.0% and IL1B secr inh 35.3.
`CCC(C)[C@H](N)c1nnc(SCC(=O)c2ccc(Cl)cc2)o1` (stereo partly specified) gave DT40 TDP1 CPT 3.98µM*, TDP1 cell noCPT 7.08µM*, HT1080-NT tox 1.3%, HT1080 IDH1KD tx -4.6% and IL1B secr inh -5.3.
For COc1ccc(N(CC(=O)NC2CCCCC2)C(=O)CNC(=O)c2ccco2)cc1OC the results were DT40 TDP1 CPT -1.5%, TDP1 cell noCPT -1.7%, HT1080-NT tox -1.7%, HT1080 IDH1KD tx 0.2% and IL1B secr inh 9.1.
Cc1ncc(CO)c(CO)c1OCC(O)CN1CCN(c2ccc(F)cc2)CC1 (stereo unspecified) was read as DT40 TDP1 CPT inconclusive, TDP1 cell noCPT inconclusive, HT1080-NT tox 8.7%, HT1080 IDH1KD tx 7.8% and IL1B secr inh 58.9.
`CC(C)c1ccc(NC(=O)CSc2nc3ccccc3nc2Cc2ccccc2)cc1` gave DT40 TDP1 CPT inconclusive and TDP1 cell noCPT -24.2%.
`N#Cc1c(-c2ccccc2)cc(-c2ccccc2)nc1SCC(O)CS(=O)(=O)Cc1ccccc1` (stereo unspecified) gave DT40 TDP1 CPT 10.3µM* and TDP1 cell noCPT 5.8µM*.
`CCn1c(O)c(N=NC(=O)c2cccs2)c2ccccc21` gave DT40 TDP1 CPT 23.1µM*, TDP1 cell noCPT 14.6µM*, HT1080-NT tox 13.8%, HT1080 IDH1KD tx 10.0% and IL1B secr inh 29.2.
CCOC(=O)c1cnc2ccc(OCC)cc2c1N1CCN(C)CC1 was read as DT40 TDP1 CPT inconclusive, TDP1 cell noCPT inconclusive, HT1080-NT tox -3.9%, HT1080 IDH1KD tx -3.9% and IL1B secr inh inconclusive.
`Nc1cccc(CP(=O)(c2ccccc2)c2ccccc2)c1` gave DT40 TDP1 CPT -1.5%, TDP1 cell noCPT 11.7%, HT1080-NT tox 5.2%, HT1080 IDH1KD tx 4.3% and IL1B secr inh -14.7.
For CCCCCn1ccc(=O)c2c(C(F)(F)F)nccc21 the results were DT40 TDP1 CPT 13µM*, TDP1 cell noCPT 18.4µM*, HT1080-NT tox 0.6%, HT1080 IDH1KD tx -12.2% and IL1B secr inh 16.8.
`CCOc1ccc(S(=O)(=O)n2nc(C)cc2C)cc1` gave DT40 TDP1 CPT 14.6%, TDP1 cell noCPT -2.5%, HT1080-NT tox 9.2%, HT1080 IDH1KD tx 16.0% and IL1B secr inh -3.4.
Screening COc1ccc(-n2c(C)cc(C(=O)COC(=O)Cc3n[nH]c(=O)c4ccccc34)c2C)cc1 returned DT40 TDP1 CPT 11.6µM*, TDP1 cell noCPT 9.2µM*, HT1080-NT tox inconclusive, HT1080 IDH1KD tx inconclusive and IL1B secr inh -7.1.
Screening C=CCn1cnc2c(nnn2Cc2ccc(F)cc2)c1=O returned DT40 TDP1 CPT -10.6%, TDP1 cell noCPT -15.3%, HT1080-NT tox inconclusive, HT1080 IDH1KD tx 9.5% and IL1B secr inh 14.6.
For COCCN(Cc1cc2cccc(C)c2[nH]c1=O)C(=O)c1ccccc1 the results were DT40 TDP1 CPT -12.4%, TDP1 cell noCPT -2.4%, HT1080-NT tox 8.4%, HT1080 IDH1KD tx 3.4% and IL1B secr inh 15.4.
CCCCNS(=O)(=O)c1ccc2nc(SCC(=O)c3ccc(C#N)cc3)[nH]c2c1 was read as DT40 TDP1 CPT -22.3%, TDP1 cell noCPT -27.4%, HT1080-NT tox -8.5%, HT1080 IDH1KD tx -5.9% and IL1B secr inh 6.2.
O=C(N=Nc1c(O)[nH]c2ccccc12)c1ccco1 was read as DT40 TDP1 CPT inconclusive, TDP1 cell noCPT 16.4µM*, HT1080-NT tox -17.2%, HT1080 IDH1KD tx -16.6% and IL1B secr inh inconclusive.
For COc1ccc(C(CNC(=O)c2ccc(S(=O)(=O)N3CC(C)CC(C)C3)cc2)N(C)C)cc1 (stereo unspecified) the results were DT40 TDP1 CPT inconclusive, TDP1 cell noCPT 29.1µM*, HT1080-NT tox inconclusive, HT1080 IDH1KD tx inconclusive and IL1B secr inh -52.2*.
For CCc1ccc(NCc2cc3c(C)nn(-c4ccccc4)c3[nH]c2=O)cc1 the results were DT40 TDP1 CPT 20.6µM*, TDP1 cell noCPT 12.6µM*, HT1080-NT tox inconclusive, HT1080 IDH1KD tx -19.5% and IL1B secr inh 19.3.
`CC(C)N(Cc1nc(-c2ccccc2)no1)C(=O)c1ccc([N+](=O)[O-])cc1` gave DT40 TDP1 CPT 4.61µM*, TDP1 cell noCPT 5.17µM*, HT1080-NT tox -14.2%, HT1080 IDH1KD tx -8.2% and IL1B secr inh -11.9.
For COc1ccc2c(c1)C(CC(C)=O)N(c1ccc(-c3cccnc3)cc1)C(c1ccsc1)=C2 (stereo unspecified) the results were DT40 TDP1 CPT inconclusive, TDP1 cell noCPT inconclusive, HT1080-NT tox -6.4%, HT1080 IDH1KD tx -18.3% and IL1B secr inh 5.9.
O=c1[nH]c(C2CCCN(S(=O)(=O)Cc3ccccc3)C2)nc2c1nnn2Cc1cccc(Cl)c1 (stereo unspecified) was read as DT40 TDP1 CPT -4.0%, TDP1 cell noCPT inconclusive, HT1080-NT tox -20.1%, HT1080 IDH1KD tx 0.0% and IL1B secr inh -0.3.
For COCCNc1nc(-c2cccc(OC)c2)nc2ccccc12 the results were DT40 TDP1 CPT 18.4µM* and TDP1 cell noCPT 6.51µM*.
